Tb PYK inh: inhibitors of Trypanosoma brucei pyruvate kinase; TbPYK enzyme, Kinase-Glo Plus ATP luminescence, 45 min; Q57TT1; Potency, µM (doses to about 76.8 µM), for the others: at the highest dose activity, negative = inhibition, most hits filed as inhibitors; 0.12% of 410,000 active; AID 624173; active means well fitted curve in the direction sought with a large enough effect; inconclusive means small, poorly fitted or top-dose-only effect, or another doubt; inactive means no such curve, though single readings can be large; an effect the other way counts as inactive or inconclusive; further: potency means the concentration at half of the fitted maximal effect; on the % scale 0 is the no-effect control and ±100 the full control effect; nearly all actives have a fitted effect of over 50% in size
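Activity of T. brucei pyruvate kinase was followed by Kinase-Glo Plus luminescence after the enzyme reacted 45 min at room temperature with 130 uM ADP (final) and substrate. Test compounds were added before ADP at multiple concentrations.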
LmPK inh: inhibitors of Leishmania mexicana pyruvate kinase; Q27686; purified LmPK, Kinase-Glo ATP luminescence, 1 h; Potency, µM (doses to about 57.5 µM), for the others: at the top dose activity change, negative = inhibition, hits mostly inhibitors; 0.37% of 290,000 active; active means well fitted curve in the direction sought with a large enough effect; inconclusive means small, poorly fitted or top-dose-only effect, or another doubt; inactive means no such curve, though single readings can be large; an effect the other way counts as inactive or inconclusive; further: potency means the concentration at half of the fitted maximal effect; on the % scale 0 is the no-effect control and ±100 the full control effect
Target sequence (Q27686 whole entry, looked up): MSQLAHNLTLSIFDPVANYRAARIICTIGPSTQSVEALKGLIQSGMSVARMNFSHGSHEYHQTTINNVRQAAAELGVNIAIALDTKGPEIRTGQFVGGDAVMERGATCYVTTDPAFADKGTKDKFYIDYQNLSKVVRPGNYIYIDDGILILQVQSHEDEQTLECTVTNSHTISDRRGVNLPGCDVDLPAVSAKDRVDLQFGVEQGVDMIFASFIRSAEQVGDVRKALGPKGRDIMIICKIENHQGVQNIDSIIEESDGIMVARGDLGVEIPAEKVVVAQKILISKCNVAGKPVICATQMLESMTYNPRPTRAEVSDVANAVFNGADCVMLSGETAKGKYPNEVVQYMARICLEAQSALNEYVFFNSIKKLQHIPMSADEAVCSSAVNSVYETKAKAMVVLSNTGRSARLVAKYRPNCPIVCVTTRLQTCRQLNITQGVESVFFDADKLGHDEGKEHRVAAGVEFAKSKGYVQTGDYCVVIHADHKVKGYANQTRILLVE
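Purified LmPK (0.1 nM) converted ADP (0.1 mM) to ATP with PEP (0.5 mM) in imidazole buffer pH 7.2 with KCl and MgCl2, 1 h at room temperature. ATP was read by Kinase-Glo luminescence; data normalized to uninhibited and no-enzyme controls.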
CHX counter: affects cycloheximide protein synthesis inhibition readout, counter-screen; cell reporter, cycloheximide protein synthesis inhibition counterscreen; max response, %; 12% of 300,000 active; in the data active means max response mostly above about 13%, no sharp cut-off; inactive means mostly below about 14%; further: read at 38.3 µM for the half of the compounds with a filed dose; 0% is about no effect
Shiga toxin inh: blocks Shiga toxin action in Vero cells | inhibition, % at 38.7 µM | 9.2% of 290,000 active | AID 2315 | Vero cells, Shiga toxin protein synthesis inhibition reporter; in the data active means inhibition mostly above about 28%, no sharp cut-off; inactive means mostly below about 43%; further: 0% is about no effect
NS1 function inh: influenza NS1 inhibition; AID 2326; Potency, µM (series often up to 46.1 µM), without a hit: at the top dose activity, positive = more growth; 0.4% of 270,000 active; further: potency means the concentration at half of the fitted maximal effect; actives are rising curves; nearly all actives have a fitted effect of over 50% in size
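OD600 was taken as the measure of yeast growth restored by compound in an NS1-expressing S. cerevisiae strain. Cells had been washed out of glucose medium and diluted 1:100 into galactose -URA medium, pH 6.0.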
SARS PLP yeast: inhibitors of SARS-CoV papain-like protease in yeast; Potency, µM (titrated, usually from 32.9 µM), without a hit: top-dose activity, positive = growth rescue, hits mostly activators; S. cerevisiae expressing SARS-CoV PLpro, growth rescue; 0.19% of 330,000 active; further: potency means the concentration at half of the fitted maximal effect; 0% is about no effect; nearly all actives have a fitted effect of over 55% in size
An asterisk follows results filed as active; ? = inconclusive; · = no result shown; + = active, no number; [ ] = remark or other dose. Shown is part of a subset that was picked to be rich in hits. Unless noted, the call rests on the fitted dose curve.

SMILES	Tb PYK inh	LmPK inh	CHX counter	Shiga toxin inh	NS1 function inh	SARS PLP yeast
Cc1ccc(NS(=O)(=O)c2cccc(C(=O)NNC(=O)c3cccn3C)c2)c(C)c1	-3%	-2%	24*	32	12%	1%
CCn1cc(C(=O)NCCCOC)c(=O)c2cc(S(=O)(=O)N3CCCC3)ccc21	0%	3%	-4	3	0%	4%
COc1ccc(-c2nnc(SCC(=O)NCC3CCCO3)n2C)cc1 (configuration not stated)	1%	-1%	-1	-12	3%	-1%
Cc1ccc(NC(=S)NCCc2ccccc2)nc1	-29%	3%	25*	76*	·	0%
N/C(=N\OCc1ccc([N+](=O)[O-])cc1)c1ccncc1	-2%	1%	27*	58*	5%	-3%
Oc1ccc(-c2nccc(-c3ccccn3)n2)cc1	11%	-2%	81*	88*	-4%	-2%
COc1ccc(C(=O)NCC(=O)OCC(=O)NC2CCCCCC2)cc1OC	2%	·	·	·	·	1%
NC(=O)c1ccc2c(=O)n3c(-c4cccs4)csc3nc2c1	-4%	1%	25*	32*	4%	4%
Clc1cccc(/C=N/Nc2ncnc3ccccc23)c1	-15%	-7%	35*	62*	-111%	-11%
O=C(NCC1CCCO1)c1ccccc1-c1nc(-c2ccccc2F)no1 (configuration not stated)	-3%	-3%	15	-4	-2%	?
Cc1ccc(NC(=S)Nc2ccccn2)c(C)c1	-9%	-6%	48*	82*	-7%	-2%
CCN(C(=O)c1coc(=O)c(Br)c1)c1ccc2c(c1)OCO2	?	-1%	27*	86*	23%	-6%
COc1ccc(CCNC(=O)c2cc(-c3ccc(Cl)cc3)on2)cc1OC	0%	·	·	·	·	·
Nc1nc(N)c2ncn(C3C=CC(CO)C3)c2n1 (configuration not stated)	4%	·	·	·	·	·
O=C(Cc1cccs1)N/N=C/C=C/c1ccco1	-13%	3%	26*	+	1%	-1%
COc1ccc(NC(=O)CN(C)C(=O)c2cc3c(s2)CCC(C)C3)cc1 (configuration not stated)	3%	-13%	14*	19	-51%	-5%
O=C(NCC1CCCN1S(=O)(=O)c1cccs1)c1ccc(F)cc1 (configuration not stated)	-1%	·	·	·	·	3%
O=C1c2ccccc2C(Nc2ccc3c(c2)OCCO3)N1Cc1ccc2c(c1)OCO2 (configuration not stated)	1%	4%	31*	62*	-69%	-21%
C[C@H](NC(=O)c1nc[nH]c1C(=O)NCCCCCNC(=O)OC(C)(C)C)C(=O)OC(C)(C)C	3%	2%	31*	57*	1%	-1%
Cc1ccc(N2C(=O)N3[C@H](c4ccc(Cl)cc4)[C@@H]4C(=O)N(C5CCCCC5)C(=O)[C@@H]4[C@]3(Cc3ccccc3)C2=O)cc1	1%	-3%	9.7*	19*	-16%	-1%
COc1ccc(OCC(O)CNC(=O)c2sccc2Cl)cc1 (configuration not stated)	-3%	4%	20*	16	-8%	-1%
O=C(Nc1ccc2nc(N3CCOCC3)sc2c1)c1ccc(F)cc1	1%	·	·	·	·	1%
COc1cc(S(=O)(=O)N(Cc2cccnc2)Cc2cccc(OC)c2OC)ccc1-n1cnnn1	2%	3%	-3	-2	-98%	-2%
CCN1CCN(Cc2c(O)ccc3oc(C)c(C(=O)Nc4cccc(C(F)(F)F)c4)c23)CC1	4%	·	·	·	·	·
Cc1cccnc1NC(=O)Nc1ccc(Cl)cc1	-1%	8%	25*	·	-29%	-3%
CC1(C)CC(=O)c2sc(NC(=O)c3cccs3)nc2C1	-7%	?	16*	19	-22%[9.22 µM]	-23%
Cc1ccccc1NC(=O)CCCSc1nc2ccccc2s1	-1%	3%	20	4	-46%	-41%
CC(C)c1ccc(NC(=O)c2ccc3c(c2)CCCN3S(C)(=O)=O)cc1	-6%	·	·	·	·	·
